Experimental data taken from PubChem BioAssay (Tox21).
Results filed as inconclusive are left out. A call without a number means that no potency is given here. The source made the active and inactive calls. Unless noted, the call rests on the fitted dose curve; in most records, active means well fitted curve in the direction sought with a large enough effect in the repeat runs; inconclusive means weak or mixed curves; inactive means no such curve, though single readings can be large; an effect the other way counts as inactive or inconclusive.

Assays:
[1] = target: Estrogen receptor beta (Homo sapiens) (UniProt Q92731); assay: qHTS assay to identify small molecule agonists of the estrogen receptor beta (ER-beta) signaling pathway (AID 1259377; active means well fitted activation curve with a large enough effect in the signal ratio in the repeat runs, not every such curve was filed as active; the % refers to the signal ratio)
Procedure, shortened: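 Measured by fluorescence intensity from a B/G FRET beta-lactamase substrate (2 h, room temperature) in ER-beta-UAS-bla HEK293T cells treated with DMSO-dissolved compounds for 16 hr at 37C and 5% CO2.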

[2] = target: Estrogen receptor beta (Homo sapiens) (UniProt Q92731); assay: qHTS assay to identify small molecule antagonists of the estrogen receptor beta (ER-beta) signaling pathway (AID 1259378; active means well fitted inhibition curve with a large enough effect in the signal ratio in the repeat runs, not every such curve was filed as active; the % refers to the signal ratio; further: potency means the concentration at half of the fitted maximal effect)
Procedure, shortened: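 ER-beta-UAS-bla HEK293T cells in 2% charcoal-stripped FBS medium treated with compound plus 1nM final 17-beta-estradiol for 16 hr at 37C. Beta-lactamase reporter read by FRET substrate fluorescence after 2 hours at room temperature.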

[3] = qHTS assay to identify small molecule agonists of the androgen receptor (AR) signaling pathway in the presence of an antagonist - cell viability counter screen (AID 1259379); further: nearly all actives have a fitted effect of over 25% in size; further: potency means the concentration at half of the fitted maximal effect
Procedure, shortened: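 Cells: MDA-kb2 (MMTV-luc, AR and GR elements), 3,000/well, 5 hr settle. Added: nilutamide 3.0uM final, then compounds (15 conc.). Incubation: 16 hr, 37C, no CO2. Read-out: CellTiter-Fluor, 1 hr, fluorescence.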

[4] = qHTS assay to identify small molecule agonists of the estrogen receptor beta (ER-beta) signaling pathway - cell viability counter screen (AID 1259380); further: nearly all actives have a fitted effect of over 30% in size; further: potency means the concentration at half of the fitted maximal effect
Procedure, shortened: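 HEK293T ER-beta-UAS-bla; 2% CS-FBS; 6 hr pre-plate, 16 hr cpd at 37C/5% CO2; LiveBLAzer read first, then CellTiter-Glo 30 min RT, luminescence.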

[5] = qHTS assay to identify small molecule antagonists of the estrogen receptor beta (ER-beta) signaling pathway - cell viability counter screen (AID 1259382); further: series mostly up to about 92 µM; nearly all actives have a fitted effect of over 55% in size
Procedure, shortened: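 Cells: ER-beta-UAS-bla HEK293T, 2,000/well, 2% CS-FBS, 6 hr settle. Cpd + E2 (1nM final), 16 hr, 37C/5% CO2. Bla FRET substrate 2 hr RT, then CellTiter-Glo 30 min RT, luminescence.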

[6] = target: Estrogen receptor (Homo sapiens) (UniProt P03372); assay: qHTS assay to identify small molecule agonists of the estrogen receptor alpha (ER-alpha) signaling pathway in the presence of an antagonist (AID 1259383; calls by dose curve; further: top concentration of the series differs between compounds; nearly all actives have a fitted effect of over 15% in size)
Procedure, shortened: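 VM7Luc4E2, endog. ER-alpha + 4×ERE-luc; charcoal-stripped FBS, phenol red-free, 5 d; 24hr plating; +10.0nM ICI-182,780 (final); cpds 15 conc, 22hr, 37C/5% CO2; ONE-Glo luminescence.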

[7] = target: Thyrotropin receptor (Homo sapiens) (UniProt P16473); assay: qHTS assay to identify small molecule antagonists of the thyroid stimulating hormone receptor (TSHR) signaling pathway (AID 1259385; calls by dose curve; further: nearly all actives have a fitted effect of over 20% in size)
Procedure, shortened: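 TSHR-HEK293 cells (800/well) plated 18 h, then compounds with Ro20-1724 and TSH at 1.5 ng/mL final, 30 min at room temperature. cAMP quantified by HTRF (cAMP-d2/anti-cAMP-cryptate, 1 h); 15 concentrations in triplicate.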

[8] = qHTS assay to identify small molecule agonists of the estrogen receptor alpha (ER-alpha) signaling pathway in the presence of an antagonist - cell viability counter screen (AID 1259386);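 further: cells exposed to compounds for 22 h at 37 °C before the viability read; nearly all actives have a fitted effect of over 30% in size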; further: potency means the concentration at half of the fitted maximal effect
Procedure, shortened: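 VM7Luc4E2, stripped-serum pre-culture 5 d; 24hr plating; +ICI-182,780 10.0nM final; cpds 15 conc, 22hr, 37C/5% CO2; CellTiter-Fluor added at 21hr, fluorescence 1hr later.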

[9] = target: Progesterone receptor (Homo sapiens) (UniProt P06401); assay: qHTS assay to identify small molecule agonists of the progesterone receptor (PR) signaling pathway (AID 1346784; calls by dose curve; further: nearly all actives have a fitted effect of over 30% in size)
Procedure, shortened: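 The screen uses PR-UAS-bla HEK 293T cells in charcoal-stripped serum (2%). Compounds are applied for 16 hr at 37C after a 6 hr pre-incubation, and reporter activity is detected with a FRET beta-lactamase substrate after 2 hr at room temperature.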

[10] = qHTS assay to identify small molecule antagonists of the progesterone receptor (PR) signaling pathway - cell viability counter screen (AID 1346798); further: nearly all actives have a fitted effect of over 50% in size; further: potency means the concentration at half of the fitted maximal effect
Procedure, shortened: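 Viability was determined by ATP-based luminescence (CellTiter-Glo) in PR-UAS-bla HEK293T cells cultured in 2% charcoal-stripped serum and incubated 16 hr with compounds under R5020 stimulation.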

[11] = qHTS assay to identify small molecule agonists of the progesterone receptor (PR) signaling pathway - cell viability counter screen (AID 1346799; calls by dose curve; further: nearly all actives have a fitted effect of over 45% in size)
Procedure, shortened: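 Viability was scored by ATP luminescence (CellTiter-Glo, 30 min, room temperature) in the same wells used for the reporter readout, after 16 hr compound exposure of PR-UAS-bla HEK293T cells.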

[12] = qHTS assay to identify small molecule agonists of the TGF-beta/Smad signaling pathway - cell viability counter screen (AID 1346829); further: top concentration of the series differs between compounds; nearly all actives have a fitted effect of over 45% in size
Procedure, shortened: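 Here the cytotoxicity of library compounds is measured in SBE-bla HEK 293T cells treated for 5 hr, using CellTiter-Glo added to wells already read for the beta-lactamase reporter.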

[13] = qHTS assay to identify small molecule agonists of the TGF-beta/Smad signaling pathway (AID 1346859; active means well fitted activation curve with a large enough effect in the signal ratio in the repeat runs, not every such curve was filed as active; the % refers to the signal ratio; further: series mostly up to about 77 µM)
Procedure, shortened: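 Dual-wavelength fluorescence (460/530 nm emission) quantified beta-lactamase expression under the Smad binding element in HEK 293T cells following 5 hr compound treatment at 37 C.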

[14] = target: Thyrotropin-releasing hormone receptor (Homo sapiens) (UniProt P34981); assay: qHTS assay to identify small molecule antagonists of the thyrotropin-releasing hormone receptor (TRHR) signaling pathway (AID 1346877; active means well fitted inhibition curve with a large enough effect in the repeat runs, not every such curve was filed as active; further: series mostly up to about 51 µM)
Procedure, shortened: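 Intracellular calcium fluorescence, read kinetically every second over 3 min, reports TRH-evoked signalling in HEK293 cells carrying TRHR. Test compounds were added 5 min ahead of a 1 nM TRH challenge.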

[15] = target: Thyrotropin-releasing hormone receptor (Homo sapiens) (UniProt P34981); assay: qHTS assay to identify small molecule agonists of the thyrotropin-releasing hormone receptor (TRHR) signaling pathway (AID 1346891; calls by dose curve;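 further: HEK293 cells expressing TRHR with calcium dye readout; series mostly up to about 58 µM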)
Procedure, shortened: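 Kinetic fluorescence (3 min, 1 s intervals) reported intracellular calcium after compound transfer onto TRHR-Hek293 cells pre-loaded with dye for 2 h at 37 °C.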

[16] = Human pregnane X receptor (PXR) small molecule agonists, qHTS cell viability counter screen (AID 1346977); further: nearly all actives have a fitted effect of over 50% in size; further: potency means the concentration at half of the fitted maximal effect
Procedure, shortened: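 HepG2 cells stably carrying the PXR-Luc reporter are cultured with 5% charcoal-stripped FBS and treated with compounds for 24hr. CellTiter-Fluor is added at 23hr and fluorescence is read after 1hr.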

[17] = target: Androgen receptor (Homo sapiens) (UniProt P10275); assay: qHTS assay to identify small molecule agonists of the androgen receptor (AR) signaling pathway in the presence of an antagonist (AID 1259381; calls by dose curve; further: nearly all actives have a fitted effect of over 15% in size; further: potency means the concentration at half of the fitted maximal effect)
Procedure, shortened: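 MDA-kb2 cells, 3,000/well, rested 5hr at 37C/0% CO2 → nilutamide 3.0uM final or buffer → compounds, 15 conc. → 16hr at 37C → ONE-Glo, 30min RT → luminescence.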

[18] = target: Progesterone receptor (Homo sapiens) (UniProt P06401); assay: qHTS assay to identify small molecule antagonists of the progesterone receptor (PR) signaling pathway (AID 1346795; active means well fitted inhibition curve with a large enough effect in the signal ratio in the repeat runs, not every such curve was filed as active; the % refers to the signal ratio)
Procedure, shortened: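 After 6 hr plating at 37C in 2% stripped-serum medium, PR-UAS-bla HEK293T cells got compounds, then 1 nM R5020. Sixteen hours later, LiveBLAzer substrate was applied for 2 hr at room temperature and fluorescence was recorded.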

[19] = qHTS assay to identify small molecule antagonists of the TGF-beta/Smad signaling pathway - cell viability counter screen (AID 1346824); further: nearly all actives have a fitted effect of over 50% in size
Procedure, shortened: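 SBE-bla HEK 293T cells, incubated overnight, then compound plus 0.25 ng/mL TGF-beta1 (stock added) for 5 hr at 37 C. Viability was read in the same wells by CellTiter-Glo luminescence after 30 min at room temperature.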

[20] = qHTS assay to identify small molecule agonists or antagonists of the thyroid stimulating hormone receptor (TSHR) signaling pathway - wild type cell line counter screen (AID 1259384; calls by dose curve)
Procedure, shortened: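 Wild-type Hek293 cells, 800/well, 18 h at 37C, then compound with Ro20-1724 for 30 min RT. cAMP by HTRF (cAMP-d2/anti-cAMP cryptate), 1 h RT, fluorescence read. 15 concentrations, triplicates.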

Estrogen receptor beta (Homo sapiens), sequence (Q92731 whole entry, looked up): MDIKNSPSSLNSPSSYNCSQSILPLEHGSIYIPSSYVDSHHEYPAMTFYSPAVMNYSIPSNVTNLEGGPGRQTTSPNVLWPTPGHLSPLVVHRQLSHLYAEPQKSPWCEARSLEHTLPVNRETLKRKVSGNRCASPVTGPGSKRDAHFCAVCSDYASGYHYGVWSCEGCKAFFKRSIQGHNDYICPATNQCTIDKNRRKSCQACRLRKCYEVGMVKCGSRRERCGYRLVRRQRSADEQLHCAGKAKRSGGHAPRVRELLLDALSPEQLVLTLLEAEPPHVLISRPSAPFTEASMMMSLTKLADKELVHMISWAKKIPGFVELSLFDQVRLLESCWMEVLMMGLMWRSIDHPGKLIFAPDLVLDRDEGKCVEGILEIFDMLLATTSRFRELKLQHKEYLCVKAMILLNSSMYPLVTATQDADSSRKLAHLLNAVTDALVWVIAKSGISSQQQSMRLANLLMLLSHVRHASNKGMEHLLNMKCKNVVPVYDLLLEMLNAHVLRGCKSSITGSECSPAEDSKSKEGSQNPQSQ
Progesterone receptor (Homo sapiens), sequence (P06401 whole entry, looked up): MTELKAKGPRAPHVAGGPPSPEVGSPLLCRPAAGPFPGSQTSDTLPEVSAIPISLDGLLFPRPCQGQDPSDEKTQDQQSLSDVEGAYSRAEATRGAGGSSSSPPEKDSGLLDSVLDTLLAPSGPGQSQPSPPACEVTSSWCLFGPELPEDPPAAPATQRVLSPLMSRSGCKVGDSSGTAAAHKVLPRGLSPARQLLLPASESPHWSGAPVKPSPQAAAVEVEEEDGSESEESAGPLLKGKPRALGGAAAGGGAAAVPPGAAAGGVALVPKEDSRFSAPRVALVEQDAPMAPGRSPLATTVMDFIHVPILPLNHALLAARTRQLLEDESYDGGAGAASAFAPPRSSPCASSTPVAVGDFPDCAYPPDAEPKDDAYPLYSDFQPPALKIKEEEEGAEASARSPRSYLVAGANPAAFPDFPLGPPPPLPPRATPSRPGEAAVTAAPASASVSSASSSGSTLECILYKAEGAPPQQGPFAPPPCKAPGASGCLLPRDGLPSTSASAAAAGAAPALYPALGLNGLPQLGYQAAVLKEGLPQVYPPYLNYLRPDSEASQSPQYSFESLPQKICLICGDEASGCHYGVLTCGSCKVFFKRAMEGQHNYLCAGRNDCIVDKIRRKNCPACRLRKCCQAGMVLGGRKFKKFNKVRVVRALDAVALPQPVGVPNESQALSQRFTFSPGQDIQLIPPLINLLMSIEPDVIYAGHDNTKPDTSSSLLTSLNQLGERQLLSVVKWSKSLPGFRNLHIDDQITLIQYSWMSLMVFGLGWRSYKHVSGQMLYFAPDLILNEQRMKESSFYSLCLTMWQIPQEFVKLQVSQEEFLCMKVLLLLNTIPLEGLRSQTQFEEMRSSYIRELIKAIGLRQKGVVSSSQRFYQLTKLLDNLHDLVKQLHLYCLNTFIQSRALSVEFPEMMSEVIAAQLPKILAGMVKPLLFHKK
Thyrotropin-releasing hormone receptor (Homo sapiens), sequence (P34981 whole entry, looked up): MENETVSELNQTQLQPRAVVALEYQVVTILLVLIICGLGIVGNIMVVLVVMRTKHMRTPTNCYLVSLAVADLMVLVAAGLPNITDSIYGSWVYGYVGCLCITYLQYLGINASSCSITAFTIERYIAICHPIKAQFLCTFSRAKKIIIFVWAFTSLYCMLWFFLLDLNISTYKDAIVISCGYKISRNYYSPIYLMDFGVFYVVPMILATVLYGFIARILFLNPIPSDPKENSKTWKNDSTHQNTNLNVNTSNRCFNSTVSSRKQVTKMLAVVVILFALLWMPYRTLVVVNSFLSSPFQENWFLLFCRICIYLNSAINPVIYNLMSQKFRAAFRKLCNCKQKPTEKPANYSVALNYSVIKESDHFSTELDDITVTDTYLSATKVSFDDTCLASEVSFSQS
Androgen receptor (Homo sapiens), sequence (P10275 whole entry, looked up): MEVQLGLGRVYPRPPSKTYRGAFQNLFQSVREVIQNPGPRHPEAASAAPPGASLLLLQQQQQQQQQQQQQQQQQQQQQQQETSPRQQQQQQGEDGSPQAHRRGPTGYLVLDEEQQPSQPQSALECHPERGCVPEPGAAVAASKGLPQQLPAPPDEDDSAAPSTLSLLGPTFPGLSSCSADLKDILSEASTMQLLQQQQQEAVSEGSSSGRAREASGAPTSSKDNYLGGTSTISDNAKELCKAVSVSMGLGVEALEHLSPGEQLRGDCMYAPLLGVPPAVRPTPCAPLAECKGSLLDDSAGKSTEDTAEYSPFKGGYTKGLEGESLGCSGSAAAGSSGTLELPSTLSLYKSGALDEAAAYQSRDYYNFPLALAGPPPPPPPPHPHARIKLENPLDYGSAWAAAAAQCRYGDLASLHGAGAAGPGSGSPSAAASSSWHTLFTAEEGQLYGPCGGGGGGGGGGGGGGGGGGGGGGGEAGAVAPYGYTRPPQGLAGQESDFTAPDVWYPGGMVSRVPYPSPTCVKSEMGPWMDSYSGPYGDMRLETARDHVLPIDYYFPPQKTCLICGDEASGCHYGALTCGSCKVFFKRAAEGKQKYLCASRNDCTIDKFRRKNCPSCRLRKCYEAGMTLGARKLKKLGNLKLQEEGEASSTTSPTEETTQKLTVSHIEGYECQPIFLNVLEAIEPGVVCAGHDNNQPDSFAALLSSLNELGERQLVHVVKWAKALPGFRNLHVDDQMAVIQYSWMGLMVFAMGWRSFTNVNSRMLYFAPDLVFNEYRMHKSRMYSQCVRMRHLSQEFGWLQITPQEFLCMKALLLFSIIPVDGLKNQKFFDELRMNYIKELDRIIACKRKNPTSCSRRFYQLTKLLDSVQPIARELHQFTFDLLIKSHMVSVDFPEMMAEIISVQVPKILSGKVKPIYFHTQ
Thyrotropin receptor (Homo sapiens), sequence (P16473 whole entry, looked up): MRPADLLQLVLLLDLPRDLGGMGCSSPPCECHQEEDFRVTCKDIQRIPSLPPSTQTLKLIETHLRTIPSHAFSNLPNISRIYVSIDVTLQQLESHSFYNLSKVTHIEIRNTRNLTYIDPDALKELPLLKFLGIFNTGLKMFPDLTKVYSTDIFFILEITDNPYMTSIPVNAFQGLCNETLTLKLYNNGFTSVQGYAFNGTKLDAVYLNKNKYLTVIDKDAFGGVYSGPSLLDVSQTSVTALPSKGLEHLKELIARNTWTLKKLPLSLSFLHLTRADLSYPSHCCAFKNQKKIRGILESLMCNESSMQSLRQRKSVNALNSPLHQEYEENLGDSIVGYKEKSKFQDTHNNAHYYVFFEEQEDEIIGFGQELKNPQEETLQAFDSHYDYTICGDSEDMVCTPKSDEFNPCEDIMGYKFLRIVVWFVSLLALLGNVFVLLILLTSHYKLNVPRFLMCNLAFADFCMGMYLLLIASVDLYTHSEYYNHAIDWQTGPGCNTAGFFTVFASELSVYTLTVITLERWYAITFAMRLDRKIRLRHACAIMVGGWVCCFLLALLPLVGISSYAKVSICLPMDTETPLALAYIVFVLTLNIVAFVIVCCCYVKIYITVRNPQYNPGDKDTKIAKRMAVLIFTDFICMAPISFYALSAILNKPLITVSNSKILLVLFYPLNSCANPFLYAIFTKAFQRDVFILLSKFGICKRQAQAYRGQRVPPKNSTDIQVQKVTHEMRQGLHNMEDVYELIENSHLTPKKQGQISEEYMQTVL
Estrogen receptor (Homo sapiens), sequence (P03372 whole entry, looked up): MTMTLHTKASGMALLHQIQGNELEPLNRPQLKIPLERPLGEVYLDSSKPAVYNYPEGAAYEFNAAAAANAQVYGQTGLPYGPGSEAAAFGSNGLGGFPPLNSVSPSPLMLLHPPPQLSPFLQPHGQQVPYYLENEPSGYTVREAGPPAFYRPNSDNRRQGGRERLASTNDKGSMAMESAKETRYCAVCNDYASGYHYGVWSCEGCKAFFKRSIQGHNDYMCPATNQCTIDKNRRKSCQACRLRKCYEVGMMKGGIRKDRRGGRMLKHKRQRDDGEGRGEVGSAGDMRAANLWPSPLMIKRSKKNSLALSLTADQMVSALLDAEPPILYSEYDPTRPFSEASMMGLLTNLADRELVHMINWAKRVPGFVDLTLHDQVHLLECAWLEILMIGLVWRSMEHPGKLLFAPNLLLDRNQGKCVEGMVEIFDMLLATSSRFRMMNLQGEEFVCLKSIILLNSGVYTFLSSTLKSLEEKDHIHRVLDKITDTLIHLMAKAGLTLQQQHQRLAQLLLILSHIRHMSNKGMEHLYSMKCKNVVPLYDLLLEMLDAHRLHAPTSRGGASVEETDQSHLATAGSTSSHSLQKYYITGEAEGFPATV

| Structure (SMILES) | Potency [1] | Potency [2] | Potency [3] | Potency [4] | Potency [5] | Potency [6] | Potency [7] | Potency [8] | Potency [9] | Potency [10] | Potency [11] | Potency [12] | outcome [13] | Potency [14] | Potency [15] | Potency [16] | Potency [17] | Potency [18] | Potency [19] | outcome [20] |
| --- | --- | --- | --- | --- | --- | --- | --- | --- | --- | --- | --- | --- | --- | --- | --- | --- | --- | --- | --- | --- |
| COCC(=O)N(c1c(C)cccc1C)[C@H](C)C(=O)OC | inactive | inactive | inactive | inactive | inactive | inactive | inactive | inactive | inactive | inactive | inactive | inactive | inactive | inactive | inactive | inactive |  |  |  |  |
| CCCCOP(=O)(CCCC)OCCCC | inactive | inactive | inactive | inactive | inactive |  |  | inactive | inactive | inactive | inactive | inactive | inactive |  |  | inactive | inactive | inactive | inactive |  |
| CCC(C)c1cc(C(C)(C)C)cc(-n2nc3ccccc3n2)c1O (stereo unspecified) | inactive | inactive | inactive | inactive | inactive |  |  | inactive | inactive | inactive |  | inactive | inactive | inactive | inactive | inactive | inactive |  | inactive |  |
| N#Cc1ccccc1N | inactive | inactive | inactive | inactive | inactive | inactive | inactive |  |  | inactive | inactive | inactive | inactive | inactive | inactive | inactive | inactive |  | inactive | inactive |
| O=C(CCl)Nc1ccccc1 | inactive | 27.3 µM (active) | 61.1 µM (active) | inactive | inactive | inactive | inactive | 68.6 µM (active) | inactive | 19.3 µM (active) | inactive | inactive | inactive | inactive | inactive | 61.1 µM (active) | inactive |  |  | inactive |
| N#Cc1ccccc1Cl | inactive | inactive | inactive | inactive | inactive |  | inactive | inactive | inactive | inactive | inactive | inactive | inactive | inactive | inactive | inactive |  |  | inactive | inactive |
| COc1ccc(/C(=C/C(=O)N2CCOCC2)c2ccc(Cl)cc2)cc1OC | inactive | inactive | inactive | 68.6 µM (active) |  |  | inactive | inactive | inactive | inactive | inactive | inactive | inactive | inactive | inactive | inactive | inactive |  | inactive | inactive |
| C[As+](C)(C)CC(=O)[O-] | inactive | inactive | inactive | inactive | inactive | inactive | inactive | inactive | inactive | inactive | inactive | inactive | inactive | inactive | inactive | inactive | inactive | inactive | inactive | inactive |
| ClC1=C(Cl)[C@]2(Cl)[C@@H]3[C@@H](Cl)[C@@H](Cl)C[C@@H]3[C@@]1(Cl)C2(Cl)Cl | inactive | inactive | inactive | inactive | inactive | inactive |  |  | inactive | inactive |  | inactive | inactive | inactive | inactive | inactive | inactive | inactive | inactive |  |
| Cc1ccc(C(=O)Cl)cc1 | inactive | inactive | inactive | inactive | inactive | inactive | inactive | inactive | inactive | inactive | inactive | inactive | inactive | inactive | inactive | inactive | inactive | inactive | inactive |  |
| N#CCc1ccc(Cl)cc1 | inactive | inactive | inactive | inactive | inactive | inactive |  | inactive | inactive | inactive | inactive | inactive | inactive | inactive | inactive | inactive |  | inactive | inactive |  |
| N#CCCO | inactive | inactive | inactive | inactive | inactive | inactive |  | inactive | inactive | inactive | inactive | inactive | inactive | inactive | inactive | inactive | inactive | inactive |  |  |
| CCN | inactive | inactive | inactive | inactive | inactive |  | inactive | inactive | inactive | inactive | inactive | inactive | inactive | inactive | inactive | inactive |  | inactive | inactive | inactive |
| CC(C)CBr | inactive | inactive | inactive | inactive | inactive | inactive | inactive | inactive | inactive | inactive | inactive | inactive | inactive | inactive | inactive | inactive | 0.386 µM (active) | inactive |  | inactive |
